Test [1] is described as follows: optical density shifts of acrAB sulA E. coli – strain DRC41, OD650, 48 h, E. coli filamentation inducer project, primary screen (AID 1152).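 Further: E. coli MC1000 strain DRC41 lacking acrAB efflux pump and sulA.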 As to conditions: higher = more signal, called active from +8 up or from −8 down.
A short description of test [2]: probe aLefty1 binding on compound microarray – biochemical, small-molecule microarray, 635/667 nm fluorescence, primary screen (AID 1153).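 Further: score merges spot fluorescence with signal-to-noise ratio from the scanned slide images.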 To be noted: higher = more signal.
Test [3] is described as follows: plasmodial surface anion channel blockers, osmotic lysis – cell-based, P. falciparum Indochina, OD700, 1 h, primary screen (AID 1154). As to conditions: P. falciparum Indochina infected RBC osmotic lysis, higher = more signal, called active from +8 up or from −8 down.
Test [4] in a line: plasmodial surface anion channel blockers, osmotic lysis – cell-based, P. falciparum Indochina, OD700, 2 h, primary screen (AID 1155).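 Further: lysis reports solute entry through the parasite surface anion channel PSAC.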 To be noted: P. falciparum Indochina infected erythrocytes, higher = more signal, called active from +8 up or from −8 down.
Test [5] is described as follows: changes in parasitized red cell lysis, either direction – P. falciparum Indochina, OD700, 3 h, PSAC antagonist project, primary screen (AID 1156). As to conditions: P. falciparum-infected erythrocytes, osmotic lysis, higher = more signal, called active from +8 up or from −8 down.
The nature of test [6]: plasmodial surface anion channel blockers, osmotic lysis – cell-based, P. falciparum Indochina, OD700, 18 h, primary screen (AID 1157). To be noted: P. falciparum Indochina infected erythrocytes, osmotic lysis OD700, 18 h; higher = more signal, called active from +8 up or from −8 down.
Test [7] is described as follows: S6 kinase pathway phospho-S6 level changes – cell-based, A549, cytoblot, luminescence, serum-stimulated, primary screen (AID 1158).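 Further: serum-stimulated A549 lung adenocarcinoma cells; signal is phosphorylated S6 detected by cytoblot immunostaining with HRP secondary.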 As to conditions: 5 h, higher = more signal.
Test [8] has as its target NADPH oxidase 2 (Homo sapiens) (UniProt P04839). Put plainly: compounds shifting NOX2 Amplex Red fluorescence – cell-based, HEK293-NOX2, PMA-stimulated, NOX inhibitor project, primary screen (AID 1159). Further: test concentration not given here. To be noted: 45 min, higher = more signal, called active from +8 up or from −8 down.
The target of test [9] is NADPH oxidase 4 (Homo sapiens) (UniProt Q9NPH5). Put plainly: compounds shifting NOX4 Amplex Red fluorescence – cell-based, HEK293-NOX4, tetracycline-induced, NOX inhibitor project, primary screen (AID 1160). To be noted: HEK293-NOX4, Amplex Red H2O2 fluorescence, 45 min; higher = more signal, called active from +8 up or from −8 down.
NADPH oxidase 4 (Homo sapiens), sequence (Q9NPH5 whole entry, looked up): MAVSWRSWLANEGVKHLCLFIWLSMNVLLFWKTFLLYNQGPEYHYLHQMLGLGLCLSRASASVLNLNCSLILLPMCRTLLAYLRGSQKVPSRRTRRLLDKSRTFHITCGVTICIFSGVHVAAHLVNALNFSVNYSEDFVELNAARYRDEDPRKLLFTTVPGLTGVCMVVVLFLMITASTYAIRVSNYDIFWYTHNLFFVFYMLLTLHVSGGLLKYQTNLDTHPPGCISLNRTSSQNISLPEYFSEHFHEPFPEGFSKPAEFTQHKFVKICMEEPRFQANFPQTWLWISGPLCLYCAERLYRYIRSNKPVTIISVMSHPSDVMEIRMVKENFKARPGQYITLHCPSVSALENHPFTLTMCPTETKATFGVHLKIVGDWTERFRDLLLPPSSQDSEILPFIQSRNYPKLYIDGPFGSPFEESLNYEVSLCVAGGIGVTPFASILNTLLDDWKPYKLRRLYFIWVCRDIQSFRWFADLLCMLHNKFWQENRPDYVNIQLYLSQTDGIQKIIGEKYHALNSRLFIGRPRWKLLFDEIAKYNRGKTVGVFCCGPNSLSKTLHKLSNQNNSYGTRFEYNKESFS
The target of test [10] is NADPH oxidase 5 (Homo sapiens) (UniProt Q96PH1). The test is described as follows: compounds shifting NOX5 Amplex Red fluorescence – cell-based, HEK293-NOX5, NOX inhibitor project, primary screen (AID 1161). As to conditions: HEK293-NOX5, ionomycin, 45 min, higher = more signal.
NADPH oxidase 5 (Homo sapiens), sequence (Q96PH1 whole entry, looked up): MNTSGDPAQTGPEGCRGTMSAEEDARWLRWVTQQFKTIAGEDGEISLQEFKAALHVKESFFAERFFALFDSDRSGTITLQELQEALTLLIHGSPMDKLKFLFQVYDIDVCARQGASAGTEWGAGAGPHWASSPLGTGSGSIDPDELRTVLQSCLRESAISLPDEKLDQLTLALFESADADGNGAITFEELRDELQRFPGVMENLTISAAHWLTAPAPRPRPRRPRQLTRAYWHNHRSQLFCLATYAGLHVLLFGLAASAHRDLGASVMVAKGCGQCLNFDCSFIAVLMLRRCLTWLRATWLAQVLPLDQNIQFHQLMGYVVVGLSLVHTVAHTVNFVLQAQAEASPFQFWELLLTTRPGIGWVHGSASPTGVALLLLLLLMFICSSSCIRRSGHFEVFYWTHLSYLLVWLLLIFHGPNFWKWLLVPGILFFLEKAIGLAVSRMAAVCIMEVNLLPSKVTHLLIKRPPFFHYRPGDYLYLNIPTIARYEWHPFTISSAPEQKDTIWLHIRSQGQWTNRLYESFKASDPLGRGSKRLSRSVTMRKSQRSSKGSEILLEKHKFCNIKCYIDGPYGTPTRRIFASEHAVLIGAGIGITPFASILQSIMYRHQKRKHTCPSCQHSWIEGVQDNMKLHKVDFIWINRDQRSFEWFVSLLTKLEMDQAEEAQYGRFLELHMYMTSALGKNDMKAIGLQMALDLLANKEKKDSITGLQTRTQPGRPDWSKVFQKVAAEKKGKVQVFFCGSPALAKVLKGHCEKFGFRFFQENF
Test [11] can be described thus: compound effects on lung adenocarcinoma cell viability – A549, calcein-AM fluorescence, 48 h, basal, profiling panel (AID 1162). Further: test concentration not given here. To be noted: higher = more signal.
A short description of test [12]: compound effects on differentiated 3T3-L1 adipocyte viability – cell-based, 3T3-L1 adipocytes, calcein-AM fluorescence, 48 h, basal, profiling panel (AID 1163). Further: test concentration not given here. To be noted: 3T3-L1 adipocytes viability, higher = more signal.
Test [13] is described as follows: compound effects on hepatocellular carcinoma cell viability – HepG2, calcein-AM fluorescence, 48 h, basal, profiling panel (AID 1164). Further: test concentration not given here. As to conditions: higher = more signal.
The nature of test [14]: compound effects on multiple myeloma cell viability – MM1S, calcein-AM fluorescence, 48 h, basal, profiling panel (AID 1165).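 Further: viability of MM1S multiple myeloma cells under basal unstimulated conditions; test concentration not given here.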 To be noted: higher = more signal.
A short description of test [15]: calcein-AM signal in unstimulated myeloma cells – cell-based, calcein-AM fluorescence, 48 h, PK04 Diversity Set, profiling panel (AID 1166).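 Further: cells grown under basal conditions without added stimulus; test concentration not given here.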 As to conditions: RPMI8226 myeloma viability, higher = more signal.
Test [16] is described as follows: JC-1 mitochondrial signal, unstimulated HepG2 cells – cell-based, JC-1 fluorescence, 24 h, 100 nL compound, profiling panel (AID 1167). Further: test concentration not given here. As to conditions: HepG2 mitochondrial potential, higher = more signal.
Test [17] can be described thus: JC-1 mitochondrial signal, unstimulated adipocytes – cell-based, JC-1 fluorescence, 3T3-L1 adipocytes, 24 h, 100 nL compound, profiling panel (AID 1168). Further: test concentration not given here. As to conditions: JC-1 mitochondrial fluorescence, higher = more signal, called active from +8 up or from −8 down.
A short description of test [18]: JC-1 mitochondrial signal, unstimulated myeloma cells – cell-based, JC-1 fluorescence, RPMI8226, 24 h, 100 nL compound, profiling panel (AID 1169). Further: test concentration not given here. To be noted: JC-1 mitochondrial potential fluorescence, higher = more signal.
Test [19] is described as follows: JC-1 mitochondrial signal, unstimulated MM1S myeloma – cell-based, JC-1 fluorescence, 24 h, 100 nL compound, profiling panel (AID 1170). Further: test concentration not given here. As to conditions: MM1S mitochondrial potential, higher = more signal.
The nature of test [20]: resazurin metabolic signal in A549 cells – cell-based, resazurin fluorescence, 24 h, PK04 Diversity Set, profiling panel (AID 1171). Further: test concentration not given here. To be noted: A549 viability, higher = more signal, called active from +8 up or from −8 down. For orientation: Alamar Blue is a resazurin reagent that responds to reducing activity.

The structures appear in SMILES notation. Activity calls are given as the source filed them.

NADPH oxidase 2 (Homo sapiens), sequence (P04839 whole entry, looked up): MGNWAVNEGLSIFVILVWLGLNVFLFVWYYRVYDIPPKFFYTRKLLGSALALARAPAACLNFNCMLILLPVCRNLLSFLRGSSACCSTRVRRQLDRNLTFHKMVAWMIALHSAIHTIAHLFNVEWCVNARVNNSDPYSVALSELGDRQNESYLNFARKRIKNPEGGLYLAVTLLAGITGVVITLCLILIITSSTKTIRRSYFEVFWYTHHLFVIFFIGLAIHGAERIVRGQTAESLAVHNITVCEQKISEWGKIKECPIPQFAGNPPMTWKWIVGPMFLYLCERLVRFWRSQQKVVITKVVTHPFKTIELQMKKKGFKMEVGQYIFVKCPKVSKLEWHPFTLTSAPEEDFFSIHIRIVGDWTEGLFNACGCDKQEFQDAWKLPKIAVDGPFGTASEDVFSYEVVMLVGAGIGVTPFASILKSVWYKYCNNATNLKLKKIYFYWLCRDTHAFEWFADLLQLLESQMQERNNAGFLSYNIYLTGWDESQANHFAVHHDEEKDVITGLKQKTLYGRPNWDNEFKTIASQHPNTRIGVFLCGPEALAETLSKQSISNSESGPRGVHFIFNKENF

`COC(=O)[C@]1(CO)N=C(c2ccc(OCCCO)cc2)O[C@@H]1c1ccccc1CN=[N+]=[N-]`: the z-score was 0.699 (inactive) in [1]; 7.47 (inactive) in [3]; 0.731 (inactive) in [4]; 1.34 (inactive) in test [5]; 0.497 (inactive) in [6]; -0.405 in test [7]. Further, the z-score was -0.259 (inactive) in test [8]; -0.0289 (inactive) in [9]; 0.234 in [10]; 0.0394 in [11]; 0.131 in [12]; 0.422 in test [13]. The z-score in [14] is 0.28; in [15] it was 0.0032; in test [16] it was -0.253; in test [17], 0.039 (inactive); in [18], 0.00663; in test [19], 0.0223. In [20], the z-score is -0.49 (inactive). For the same compound, in test [2], the composite z-score is -0.0626.
Regarding `CC(C)[C@@H](C(=O)O)n1cc(-c2ccccc2)nn1`, the z-score was -1.08 (inactive) in test [1]; 0.354 (inactive) in test [3]; 0.217 (inactive) in test [4]; -0.406 (inactive) in test [5]; 0.0394 (inactive) in [6]; -0.299 in test [7]. Also, the z-score in [8] was -0.7 (inactive); in [9], 0.521 (inactive); in test [10], -0.167; in test [11], -0.633; in test [12] it was -0.582; in test [13], -0.354. For the same compound, the z-score is -0.117 in test [14]; -0.887 in test [15]; -1.36 in [16]; -1.2 (inactive) in [17]; 0.00787 in [18]; 0.00093 in [19]. The z-score in test [20] is -0.423 (inactive). Further, in test [2], the composite z-score was determined as 0.241.
On to `CCOC(=O)C[C@H]1[C@H](OC(=O)Cc2ccc3c(c2)OCO3)[C@@H](NC(=O)c2ccccc2)c2cc(OCCCO)ccc2N1C(=O)Cc1ccc(OC)cc1`, for which the z-score in test [1] is 1.57 (inactive); in test [3], 9.58 (active); in [4] it was 0.828 (inactive); in [5], -0.288 (inactive); in test [6] it was -0.129 (inactive); in test [7] it was 2.91. In addition, the z-score in test [8] is -0.986 (inactive); in test [9] it was 0.205 (inactive); in test [10] it was -1.1; in test [11], 3.09; in test [12] it was 1.19; in [13], 1.01. For the same compound, the z-score in test [14] is 0.856; in test [15] it was 0.434; in test [16], 1.53; in test [17], -0.947 (inactive); in test [18], 0.133; in test [19] it was -0.851. Also, in test [20], the z-score was 0.0119 (inactive). The compound also showed a composite z-score in test [2] of -0.31.
For the compound `COCCOC(=O)N1C(=O)[C@@]2(c3cc(C#CC4=CCCCC4)ccc31)[C@H](c1ccc(OCCO)cc1)N1[C@H](c3ccccc3)[C@H](c3ccccc3)OC(=O)[C@H]1[C@@H]2C(=O)N1CCCCCCC1`, the z-score in test [1] was 3.39 (inactive); in test [3], 2.24 (inactive); in test [4], 0.742 (inactive); in test [5] it was 0.171 (inactive); in test [6] it was -0.521 (inactive); in test [7], 2.26. Also, the z-score in test [8] is 1.44 (inactive); in [9] it was 0.639 (inactive); in test [10], 1.3; in test [11], 0.508; in test [12] it was 1.35; in [13], 1.5. For the same compound, the z-score was 0.177 in test [14]; -0.288 in [15]; -0.288 in [16]; -2.7 (inactive) in test [17]; -1.19 in [18]; -1.21 in test [19]. For the same compound, the z-score in [20] was -2.16 (inactive). In test [2], this compound displayed a composite z-score of 1.85.
Take `CCc1cccc(NC(=O)O[C@H]2[C@H](OC(=O)Nc3ccc4c(c3)OCO4)[C@H](OC(=O)Nc3ccc4c(c3)OCO4)[C@@H](OC)O[C@@H]2CO)c1`: the z-score in [1] is -0.128 (inactive); in [3], 18.2 (active); in test [4] it was 2.63 (inactive); in test [5], 1.73 (inactive); in test [6] it was 1.18 (inactive); in test [7], 0.921. Also, the z-score in test [8] is -3.43 (inactive); in test [9], -1.11 (inactive); in test [10] it was -1.65; in test [11], -1.45; in [12], 1.16; in test [13], -1.35. The z-score in test [14] is -2.42; in test [15], -2.17; in [16] it was -1.56; in test [17], 0.248 (inactive); in test [18], -1.15; in test [19], -1.18. Besides, in [20], the z-score was -2.33 (inactive). In addition, the composite z-score in test [2] was 0.349.

Values taken from PubChem BioAssay.
